Data on 24 molecules can be found in PubChem BioAssay (EPA / NIEHS).

Each structure is given as a SMILES string. The source made the active and inactive calls. Rule for the calls: active = hit-call score of the fitted dose curve at least 0.9, where 1 is the maximum; inactive = score below 0.9.

The nature of assay [1]: ATG_CRE_CIS: Attagene CIS-FACTORIAL HepG2 Assay for human cAMP Responsive Element (CRE) binding protein 3 (AID 2282926). Conditions: HepG2 CRE cis-reporter, Attagene multiplexed mRNA; actives raise or lower the signal. Summed up:
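Cells carrying cis-regulated reporter constructs respond through their own endogenous factors. After 24 h treatment, RNA is reverse-transcribed, amplified, labelled and sized by capillary electrophoresis; up- and down-regulation are both scored against vehicle.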

Assay [2] has as its target CCAAT/enhancer-binding protein beta (Homo sapiens) (UniProt P17676). As to the kind of experiment: ATG_C_EBP_CIS: Attagene CIS-FACTORIAL HepG2 Assay for human CCAAT/Enhancer Binding Protein (C/EBP) beta (AID 2282927). Conditions: HepG2 Attagene cis-factorial transcription factor reporter; actives raise or lower the signal. Summed up: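 RT-PCR/capillary electrophoresis fluorescence of reporter mRNA, 24 h post-dose, in HepG2 cells carrying transfected cis-promoter reporter units. Bidirectional curve fitting against DMSO baseline captures gain or loss of signal.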

A short description of assay [3]: ATG_CMV_CIS: Attagene CIS-FACTORIAL HepG2 Assay for human CMV (Internal Marker) (AID 2282928).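 Note: endpoint acts as a background internal control marker rather than a target.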 Conditions: HepG2 CMV promoter reporter, transcription factor profiling; actives raise or lower the signal. Summed up:
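Readout: fluorescent reporter cDNA fragments separated by capillary electrophoresis after RT-PCR and HpaI cut. Cells: HepG2 carrying transfected cis-promoter reporter constructs, dosed 24 h. Endpoint serves as background internal-marker control, fit bidirectionally versus DMSO.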

Assay [4] in a line: ATG_DR4_LXR_CIS: Attagene CIS-FACTORIAL HepG2 Assay for human Liver X Receptor (LXR), DR4 submotif (AID 2282929). The note with it: HepG2 Attagene DR4 cis-reporter, mRNA transcription; actives raise or lower the signal. In short, it runs like this: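 HepG2 cells were transiently transfected with multiple cis-regulated reporter units and dosed for 24 hours. The DR4 reporter mRNA was quantified by RT-PCR, 6-FAM labelling and capillary electrophoresis. Bidirectional fits used DMSO as baseline.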

Assay [5] concerns the target Aryl hydrocarbon receptor (Homo sapiens) (UniProt P35869). As to the kind of experiment: ATG_Ahr_CIS: Attagene CIS-FACTORIAL HepG2 Assay for human Aryl Hydrocarbon Receptor (Ahr) (AID 2282930). The note with it: HepG2 AhR cis-factorial reporter transcription; actives raise or lower the signal. Summed up:
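HepG2 cells transiently transfected with cis-element-driven multiplexed reporter transcription units; endogenous transcription factor activity measured as reporter mRNA 24 h after dosing. RT-PCR, 6-FAM labelling, HpaI digestion, capillary electrophoresis; bidirectional fitting versus DMSO baseline.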

Assay [6] can be described thus: ATG_AP_1_CIS: Attagene CIS-FACTORIAL HepG2 Assay for human Activator Protein 1 (AP-1) (AID 2282931). The note with it: HepG2 Attagene cis-factorial AP-1 reporter mRNA; actives raise or lower the signal. In short, it runs like this:
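HepG2 cells transiently transfected with cis-element-driven reporter transcription units, dosed for 24 hours. Reporter mRNA measured by RT-PCR, 6-FAM labelling, HpaI digestion and capillary electrophoresis. Bidirectional fitting against DMSO baseline.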

The nature of assay [7]: ATG_AP_2_CIS: Attagene CIS-FACTORIAL HepG2 Assay for human Activator Protein 2 (AP-2) (AID 2282932). The note with it: HepG2 AP-2 cis-reporter, Attagene transcription factor profiling; actives raise or lower the signal. In short, it runs like this: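 Cells (HepG2) transfected with promoter-driven reporter constructs, treated 24 h. Total RNA reverse-transcribed, reporter cDNA PCR-amplified, FAM-labelled by primer extension, digested, resolved by capillary electrophoresis. Activity fitted both directions versus DMSO.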

The nature of assay [8]: ATG_BRE_CIS: Attagene CIS-FACTORIAL HepG2 Assay for human Bone Morphogenetic Protein (BMP) Response Element (BRE) (AID 2282933). Conditions: HepG2 BMP response element reporter, Attagene transcription factor profiling; actives raise or lower the signal. Summed up: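 A HepG2 multiplex reporter system measured inducible reporter mRNA 24 h post-dosing. Detection: RT-PCR, 6-FAM primer extension, HpaI digestion, capillary electrophoresis. Activity fitted bidirectionally relative to DMSO.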

Assay [9] addresses Retinoic acid receptor alpha (Homo sapiens) (UniProt P10276). As to the kind of experiment: ATG_DR5_RAR_CIS: Attagene CIS-FACTORIAL HepG2 Assay for human Retinoic Acid Receptor Alpha (RARE), DR5 submotif (AID 2282934).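 For AC50: reporter responds to endogenous RAR alpha beta and gamma in HepG2 not RARA alone.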 Conditions: HepG2 Attagene cis-factorial RARE DR5 reporter, mRNA; actives raise or lower the signal. In short, it runs like this: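 HepG2 cells transiently transfected with multiplexed reporter units under cis (DR5 RARE) promoters, so endogenous transcription factor activity is measured. After 24 h compound exposure, reporter mRNA is quantified by RT-PCR with fluorescent labelling and capillary electrophoresis; bidirectional fitting versus DMSO.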

The target in assay [10] is Transcription factor E2F1 (Homo sapiens) (UniProt Q01094). As to the kind of experiment: ATG_E2F_CIS: Attagene CIS-FACTORIAL HepG2 Assay for human E2F Transcription Factor 1 (AID 2282935). Conditions: HepG2 Attagene cis-reporter, E2F reporter RNA transcripts; actives raise or lower the signal. In short, it runs like this: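 First, HepG2 cells were transfected with reporter transcription units. Next, they were dosed for 24 h. Then RNA was isolated, converted to cDNA, PCR-amplified, FAM-labeled, HpaI-digested and analyzed by capillary electrophoresis.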
Transcription factor E2F1 (Homo sapiens), sequence (Q01094 whole entry, looked up): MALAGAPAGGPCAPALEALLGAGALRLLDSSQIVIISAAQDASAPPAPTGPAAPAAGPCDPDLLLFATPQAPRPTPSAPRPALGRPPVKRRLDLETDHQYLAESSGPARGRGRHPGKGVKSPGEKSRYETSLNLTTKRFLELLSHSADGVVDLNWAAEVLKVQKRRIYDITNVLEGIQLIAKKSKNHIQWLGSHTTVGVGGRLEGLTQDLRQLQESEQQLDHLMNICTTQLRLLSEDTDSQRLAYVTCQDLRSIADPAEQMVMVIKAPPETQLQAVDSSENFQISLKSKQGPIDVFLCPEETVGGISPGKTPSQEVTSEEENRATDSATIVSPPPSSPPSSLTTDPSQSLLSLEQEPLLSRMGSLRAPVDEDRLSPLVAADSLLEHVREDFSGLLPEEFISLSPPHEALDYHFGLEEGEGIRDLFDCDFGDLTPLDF

A word on the AC50: it is the concentration at which the activity in the assay is half-maximal.

Retinoic acid receptor alpha (Homo sapiens), sequence (P10276 whole entry, looked up): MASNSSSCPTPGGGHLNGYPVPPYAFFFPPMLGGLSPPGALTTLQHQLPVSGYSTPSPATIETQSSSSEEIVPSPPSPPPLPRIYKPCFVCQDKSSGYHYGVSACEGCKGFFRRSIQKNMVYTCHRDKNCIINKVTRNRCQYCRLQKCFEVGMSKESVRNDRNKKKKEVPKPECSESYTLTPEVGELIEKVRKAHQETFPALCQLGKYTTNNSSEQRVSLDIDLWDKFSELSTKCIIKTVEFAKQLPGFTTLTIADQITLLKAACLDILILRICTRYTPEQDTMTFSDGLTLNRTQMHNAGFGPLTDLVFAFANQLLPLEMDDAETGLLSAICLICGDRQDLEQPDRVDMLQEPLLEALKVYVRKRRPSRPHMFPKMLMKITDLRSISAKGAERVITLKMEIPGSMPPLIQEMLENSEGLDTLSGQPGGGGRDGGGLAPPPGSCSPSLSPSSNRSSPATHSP
Aryl hydrocarbon receptor (Homo sapiens), sequence (P35869 whole entry, looked up): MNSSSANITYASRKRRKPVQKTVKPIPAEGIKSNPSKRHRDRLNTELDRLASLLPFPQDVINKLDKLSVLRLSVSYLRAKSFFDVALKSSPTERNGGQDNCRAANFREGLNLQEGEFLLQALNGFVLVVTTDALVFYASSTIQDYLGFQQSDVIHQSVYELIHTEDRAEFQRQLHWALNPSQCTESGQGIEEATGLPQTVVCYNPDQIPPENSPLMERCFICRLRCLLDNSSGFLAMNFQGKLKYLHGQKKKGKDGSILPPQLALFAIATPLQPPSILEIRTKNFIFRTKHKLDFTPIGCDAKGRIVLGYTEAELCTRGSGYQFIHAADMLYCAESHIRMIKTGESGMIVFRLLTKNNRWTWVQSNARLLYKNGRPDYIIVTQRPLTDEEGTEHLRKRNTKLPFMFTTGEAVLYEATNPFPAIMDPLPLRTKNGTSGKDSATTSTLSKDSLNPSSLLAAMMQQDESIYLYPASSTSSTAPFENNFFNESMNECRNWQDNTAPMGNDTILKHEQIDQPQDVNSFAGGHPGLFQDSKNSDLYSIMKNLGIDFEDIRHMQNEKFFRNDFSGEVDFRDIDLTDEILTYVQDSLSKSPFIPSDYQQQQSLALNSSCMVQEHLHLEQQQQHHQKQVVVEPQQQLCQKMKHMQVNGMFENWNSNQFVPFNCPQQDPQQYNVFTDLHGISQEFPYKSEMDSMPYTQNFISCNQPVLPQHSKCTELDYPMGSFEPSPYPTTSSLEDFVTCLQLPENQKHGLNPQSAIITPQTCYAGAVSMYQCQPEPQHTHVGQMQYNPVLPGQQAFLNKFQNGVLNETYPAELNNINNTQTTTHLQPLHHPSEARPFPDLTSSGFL
CCAAT/enhancer-binding protein beta (Homo sapiens), sequence (P17676 whole entry, looked up): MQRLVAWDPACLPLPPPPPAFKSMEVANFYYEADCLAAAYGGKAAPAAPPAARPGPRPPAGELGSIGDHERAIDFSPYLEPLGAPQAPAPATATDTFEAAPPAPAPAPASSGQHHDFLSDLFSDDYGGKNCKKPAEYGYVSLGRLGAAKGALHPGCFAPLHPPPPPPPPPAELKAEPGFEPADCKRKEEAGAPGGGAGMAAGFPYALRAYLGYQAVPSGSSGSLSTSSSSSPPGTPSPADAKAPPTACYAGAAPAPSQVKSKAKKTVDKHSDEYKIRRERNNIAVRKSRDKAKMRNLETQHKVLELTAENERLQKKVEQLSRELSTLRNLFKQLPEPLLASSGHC

In the case of `FC(F)=C(F)OC(F)(F)C(F)(F)C(F)(F)F`, the result in assay [1], in [2], in assay [3], in assay [4], in assay [5] and in assay [6] was inactive. The result in assay [7], in [8], in assay [9] and in [10] was inactive.
On to `C=CC(=O)NC(C)(C)CS(=O)(=O)O`, for which the outcome in assay [1], in assay [2], in assay [3], in assay [4], in [5] and in assay [6] was inactive. The molecule was classed as inactive in assay [7], in assay [9] and in assay [10]. The half-maximal activity concentration (AC50) in assay [8] was 15.8 µM (active).
Regarding `CCCCC(CC)COC(=O)c1ccccc1` (stereo not drawn), the molecule was called inactive in assay [1], in [2], in assay [3], in [4], in assay [5] and in [6]. For the same molecule, the outcome in assay [7], in assay [8], in assay [9] and in assay [10] was inactive.
Regarding `O=[N+]([O-])C1(Br)COCOC1`, the AC50 in assay [1] was 53.6 µM (active); in assay [8], 33.4 µM (active). Further, the outcome in [2], in [3], in assay [4], in [5], in assay [6] and in assay [7] was inactive. In addition, the molecule was called inactive in assay [9] and in assay [10].
In the case of `CCOC(=O)CC(C(C)=O)C(C)=O`, the result in assay [1], in assay [2], in assay [3], in assay [4], in assay [5] and in assay [6] was inactive. Moreover, the result in assay [7], in [8], in assay [9] and in [10] was inactive.
Consider `CCCCCCCCCCc1ccccc1`, for which the outcome in assay [1], in assay [2], in assay [3], in assay [4], in assay [5] and in assay [6] was inactive. The molecule was called inactive in [7], in assay [8] and in assay [10]. For the same molecule, the AC50 in assay [9] is 84.7 µM (active).
Consider `Nc1ccc(N)c(Cl)c1`, for which the AC50 was 49.6 µM (active) in [1]; 9.98 µM (active) in assay [3]; 1.99 µM (active) in assay [5]; 18.1 µM (active) in assay [6]; 33.4 µM (active) in assay [9]. Further, the outcome in assay [2], in [4], in [7], in assay [8] and in [10] was inactive.
With `CCOC(=O)c1ccccc1C(=C1C=C(Br)C(=O)C(Br)=C1)c1cc(Br)c(O)c(Br)c1`, the AC50 in assay [1] was 25.4 µM (active); in assay [2], 18.8 µM (active); in [3] it was 53.7 µM (active); in assay [4] it was 21.5 µM (active); in [5], 26.2 µM (active); in [6], 51.7 µM (active). Besides, the figures for the AC50 in [7], in assay [8] and in [9] were 49.9 µM (active), 109 µM (active) and 21.3 µM (active), respectively. In assay [10], the molecule was classed as inactive.
As to `C[C@]12CCC(=O)C=C1CC[C@@H]1[C@@H]2C(=O)C[C@@]2(C)[C@H]1CC[C@]2(O)C(=O)CO`, the call in assay [1], in assay [2], in assay [3], in [4], in assay [5] and in assay [6] was inactive. In addition, the outcome in assay [7], in [8], in assay [9] and in assay [10] was inactive.
For `O=c1cc[nH]c(=S)[nH]1`, the molecule was called inactive in [1], in assay [2], in [3], in assay [4], in [5] and in assay [6]. In addition, the molecule was classed as inactive in assay [7], in assay [8], in [9] and in assay [10].
`CC(C)CCCC(C)CC=O` (stereo not drawn): the outcome in assay [1], in assay [2], in assay [3], in [4], in assay [5] and in assay [6] was inactive. Also, the result in assay [7], in assay [8], in [9] and in assay [10] was inactive.
As to `CC(C)CC(O)Cc1ccccc1` (stereo not drawn), the outcome in assay [1], in assay [2], in assay [3], in assay [4], in assay [5] and in [6] was inactive. Moreover, the outcome in assay [7], in assay [8], in assay [9] and in [10] was inactive.
In the case of `CCCCCCCCCCOC(C)=O`, the outcome in assay [1], in [2], in assay [3], in assay [4], in assay [5] and in [6] was inactive. For the same molecule, the result in [7], in assay [8], in assay [9] and in assay [10] was inactive.
For `CC(=O)[C@H]1[C@H](C#N)C[C@H]2[C@@H]3CC=C4C[C@@H](O)CC[C@]4(C)[C@H]3CC[C@@]21C`, the molecule was called inactive in assay [1], in assay [2], in assay [3], in assay [4], in assay [5] and in assay [6]. Moreover, the result in assay [7], in assay [8], in assay [9] and in [10] was inactive.
Consider `NC(=O)OCC(COC(N)=O)c1ccccc1`, for which the result in assay [1], in [2], in assay [3], in assay [4], in assay [5] and in assay [6] was inactive. The molecule was called inactive in [7], in assay [8], in assay [9] and in assay [10].
For `O=C(Nc1ccccc1)c1ccccc1O`, the outcome in assay [1], in assay [3], in [4], in assay [7], in assay [9] and in assay [10] was inactive. Besides, the AC50 is 53.4 µM (active) in assay [2], 19.1 µM (active) in assay [5], 27 µM (active) in [6] and 30.7 µM (active) in [8].
Turning to `CCCCCCCCCCCCCCCC[N+](C)(C)CC`, the molecule was called inactive in assay [1], in assay [2], in assay [5], in assay [8] and in assay [9]. Besides, the AC50 in assay [3] was 8.84 µM (active); in assay [4] it was 9.13 µM (active); in assay [6], 16.3 µM (active); in assay [7] it was 12.6 µM (active); in [10], 5.48 µM (active).
`CCCOCCOCCOCCO`: the molecule was called inactive in [1], in assay [2], in assay [3], in assay [4], in assay [5] and in assay [6]. The result in [7], in [8], in [9] and in [10] was inactive.
On to `O=S(=O)(O)c1ccccc1C=Cc1ccc(-c2ccc(C=Cc3ccccc3S(=O)(=O)O)cc2)cc1`, for which the call in [1], in [2], in assay [3], in assay [4], in assay [5] and in assay [6] was inactive. Further, the call in assay [7], in assay [9] and in assay [10] was inactive. In addition, the half-maximal activity concentration (AC50) in assay [8] is 39.6 µM (active).
Regarding `CC(C)=CCC/C(C)=C\C#N`, the molecule was classed as inactive in assay [1], in assay [2], in [3], in assay [4], in assay [5] and in assay [6]. In addition, the outcome in assay [7], in assay [8], in assay [9] and in assay [10] was inactive.
For the molecule `Cc1ccccc1C`, the result in [1], in assay [2], in assay [3], in [4], in assay [6] and in assay [7] was inactive. In addition, the molecule was called inactive in assay [8] and in [9].
Consider `O=C(O)Cc1c(Cl)ccc(Cl)c1Cl`, for which the result in assay [1], in [2], in assay [3], in [4], in [5] and in assay [6] was inactive. Besides, the molecule was called inactive in [7], in assay [8], in assay [9] and in [10].
Turning to `N#CCc1ccc(Cl)cc1Cl`, the result in [1], in assay [2], in assay [3], in assay [4], in assay [6] and in [7] was inactive. The molecule was classed as inactive in assay [8], in assay [9] and in [10]. Besides, the AC50 in assay [5] was 18.6 µM (active).
In the case of `CO[Si](OC)(OC)c1ccccc1`, the molecule was called inactive in assay [1], in [2], in [3], in assay [4], in [5] and in [6]. The molecule was classed as inactive in assay [7], in [8], in assay [9] and in assay [10].
